The supplement of paper PMC10849652
About 8,800 targets were measured; listed, in parts, are those with a hit and a random draw of the rest. About 0.5% of all pairs of compound and target were hits.

What was measured:
Experiment in all cases: log2 fold change, soluble protein after heating vs DMSO (PISA); higher = thermal stabilisation; K562 lysate, 10 uM; active = over 0.2 and 3.5 SD of the protein, either way, in both replicates (recomputed)
lapatinib = compound: CS(=O)(=O)CCNCc1ccc(-c2ccc3ncnc(Nc4ccc(OCc5cccc(F)c5)c(Cl)c4)c3c2)o1 [lapatinib]
Procedure, shortened: (§1)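 To prepare the extract, K562 pellets were dounce-homogenised in PBS pH 7.4 with 1 mM MgCl2, giving crude material at 1 mg/mL protein. This was treated with 10 μM compound for 30 min, then heated in aliquots for 3 min over 48°C-58°C before pooling and addition of NP-40 to 0.5% at 4°C. Centrifugation at 21,000xg for 90 min left soluble protein in the supernatant, which TMTpro 16plex LC-MS/MS quantified with equalised channel sums. Results are log-two fold changes in thermal stability compared with solvent controls, from duplicates.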

pictilisib = compound: CS(=O)(=O)N1CCN(Cc2cc3nc(-c4cccc5[nH]ncc45)nc(N4CCOCC4)c3s2)CC1 [pictilisib]
Procedure, shortened: as §1

crizotinib = compound: C[C@@H](Oc1cc(-c2cnn(C3CCNCC3)c2)cnc1N)c1c(Cl)ccc(F)c1Cl [crizotinib]
Procedure, shortened: as §1

[1] = compound: C[C@H](C1=CC=C(C=C1)C(=O)NC2=C3C=CNC3=NC=C2)N
Procedure, shortened: as §1

duvelisib = compound: C[C@H](Nc1ncnc2nc[nH]c12)c1cc2cccc(Cl)c2c(=O)n1-c1ccccc1 [duvelisib]
Procedure, shortened: as §1

gandotinib = compound: Cc1cc(Nc2cc(CN3CCOCC3)c3nc(C)c(Cc4ccc(Cl)cc4F)n3n2)n[nH]1 [gandotinib]
Procedure, shortened: as §1

tozasertib = compound: Cc1cc(Nc2cc(N3CCN(C)CC3)nc(Sc3ccc(NC(=O)C4CC4)cc3)n2)n[nH]1 [tozasertib]
Procedure, shortened: as §1

doramapimod = compound: Cc1ccc(-n2nc(C(C)(C)C)cc2NC(=O)Nc2ccc(OCCN3CCOCC3)c3ccccc23)cc1 [doramapimod]
Procedure, shortened: as §1

bafetinib = compound: Cc1ccc(NC(=O)c2ccc(CN3CC[C@H](N(C)C)C3)c(C(F)(F)F)c2)cc1Nc1nccc(-c2cncnc2)n1 [bafetinib]
Procedure, shortened: as §1

[2] = compound: Cc1cccc(CC(=O)N2CCc3c2ccc(-c2cn(C)c4ncnc(N)c24)c3F)n1
Procedure, shortened: as §1

Chain of UniProt P27348 (P27348 whole entry, looked up): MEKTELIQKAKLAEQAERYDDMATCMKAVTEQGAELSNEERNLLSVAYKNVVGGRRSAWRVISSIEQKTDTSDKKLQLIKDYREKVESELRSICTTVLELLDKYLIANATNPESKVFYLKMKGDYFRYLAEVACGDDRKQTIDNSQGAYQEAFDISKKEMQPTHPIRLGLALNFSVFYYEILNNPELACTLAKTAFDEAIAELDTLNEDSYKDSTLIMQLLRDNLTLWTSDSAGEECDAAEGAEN
Chain of UniProt Q96AX1 (Q96AX1 whole entry, looked up): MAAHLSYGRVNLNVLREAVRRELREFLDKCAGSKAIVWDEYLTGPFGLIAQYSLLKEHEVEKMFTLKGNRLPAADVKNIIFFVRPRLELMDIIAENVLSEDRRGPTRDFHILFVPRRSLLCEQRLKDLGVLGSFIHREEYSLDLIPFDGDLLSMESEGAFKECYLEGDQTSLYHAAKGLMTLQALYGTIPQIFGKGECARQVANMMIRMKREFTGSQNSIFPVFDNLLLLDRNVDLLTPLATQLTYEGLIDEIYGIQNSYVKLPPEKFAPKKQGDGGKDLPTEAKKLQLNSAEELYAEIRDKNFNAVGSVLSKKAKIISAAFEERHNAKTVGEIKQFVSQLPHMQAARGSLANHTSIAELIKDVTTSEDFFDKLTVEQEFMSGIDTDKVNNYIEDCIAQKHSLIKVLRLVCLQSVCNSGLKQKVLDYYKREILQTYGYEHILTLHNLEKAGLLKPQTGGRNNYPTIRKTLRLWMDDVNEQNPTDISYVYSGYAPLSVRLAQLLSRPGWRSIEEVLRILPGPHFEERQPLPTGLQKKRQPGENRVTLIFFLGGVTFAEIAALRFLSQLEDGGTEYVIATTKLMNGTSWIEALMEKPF
Chain of UniProt O43592 (O43592 whole entry, looked up): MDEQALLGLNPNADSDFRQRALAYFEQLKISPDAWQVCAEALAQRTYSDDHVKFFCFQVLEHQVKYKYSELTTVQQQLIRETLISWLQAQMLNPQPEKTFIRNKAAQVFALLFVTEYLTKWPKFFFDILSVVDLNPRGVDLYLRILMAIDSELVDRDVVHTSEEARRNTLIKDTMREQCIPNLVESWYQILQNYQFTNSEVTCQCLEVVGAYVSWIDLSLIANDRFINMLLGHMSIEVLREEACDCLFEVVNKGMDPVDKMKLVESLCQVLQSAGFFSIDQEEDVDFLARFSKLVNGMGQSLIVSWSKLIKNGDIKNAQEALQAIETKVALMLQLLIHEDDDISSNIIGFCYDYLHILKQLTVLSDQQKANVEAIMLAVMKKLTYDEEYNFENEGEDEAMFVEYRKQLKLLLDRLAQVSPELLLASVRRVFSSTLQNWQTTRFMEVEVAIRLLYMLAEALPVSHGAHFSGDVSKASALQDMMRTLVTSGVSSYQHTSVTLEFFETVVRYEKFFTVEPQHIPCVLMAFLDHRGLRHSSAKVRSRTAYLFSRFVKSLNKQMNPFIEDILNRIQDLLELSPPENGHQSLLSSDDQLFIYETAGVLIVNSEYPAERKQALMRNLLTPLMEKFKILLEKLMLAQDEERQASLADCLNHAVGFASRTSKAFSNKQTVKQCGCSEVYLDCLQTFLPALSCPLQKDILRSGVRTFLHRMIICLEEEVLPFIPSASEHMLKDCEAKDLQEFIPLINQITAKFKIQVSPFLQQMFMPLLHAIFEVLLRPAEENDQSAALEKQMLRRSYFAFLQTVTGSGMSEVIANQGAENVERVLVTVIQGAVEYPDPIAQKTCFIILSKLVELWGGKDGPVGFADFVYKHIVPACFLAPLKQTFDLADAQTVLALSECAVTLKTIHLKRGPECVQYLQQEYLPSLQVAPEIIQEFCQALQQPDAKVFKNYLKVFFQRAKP
Chain of UniProt Q9Y5T5 (Q9Y5T5 whole entry, looked up): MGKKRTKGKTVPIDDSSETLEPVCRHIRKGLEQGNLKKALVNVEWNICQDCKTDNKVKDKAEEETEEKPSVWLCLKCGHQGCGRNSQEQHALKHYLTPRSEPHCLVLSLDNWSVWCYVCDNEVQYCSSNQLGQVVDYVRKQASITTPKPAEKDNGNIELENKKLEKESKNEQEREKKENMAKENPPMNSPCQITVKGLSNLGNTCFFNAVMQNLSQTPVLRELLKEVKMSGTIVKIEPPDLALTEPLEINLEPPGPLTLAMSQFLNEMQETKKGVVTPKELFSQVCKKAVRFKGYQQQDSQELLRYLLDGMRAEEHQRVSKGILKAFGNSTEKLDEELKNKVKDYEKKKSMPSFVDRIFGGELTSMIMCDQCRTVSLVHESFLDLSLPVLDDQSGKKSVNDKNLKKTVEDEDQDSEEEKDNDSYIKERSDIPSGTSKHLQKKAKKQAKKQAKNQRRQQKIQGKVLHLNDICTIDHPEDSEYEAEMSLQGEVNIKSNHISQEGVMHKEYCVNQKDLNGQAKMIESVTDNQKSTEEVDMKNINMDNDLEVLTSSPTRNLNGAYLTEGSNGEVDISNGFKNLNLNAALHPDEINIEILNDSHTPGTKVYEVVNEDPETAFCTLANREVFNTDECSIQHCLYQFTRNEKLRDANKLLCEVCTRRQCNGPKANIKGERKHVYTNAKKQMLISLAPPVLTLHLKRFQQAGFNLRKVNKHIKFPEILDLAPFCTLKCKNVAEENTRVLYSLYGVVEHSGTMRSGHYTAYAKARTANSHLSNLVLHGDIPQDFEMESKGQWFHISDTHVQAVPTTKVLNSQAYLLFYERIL
Chain of UniProt Q96NC0 (Q96NC0 whole entry, looked up): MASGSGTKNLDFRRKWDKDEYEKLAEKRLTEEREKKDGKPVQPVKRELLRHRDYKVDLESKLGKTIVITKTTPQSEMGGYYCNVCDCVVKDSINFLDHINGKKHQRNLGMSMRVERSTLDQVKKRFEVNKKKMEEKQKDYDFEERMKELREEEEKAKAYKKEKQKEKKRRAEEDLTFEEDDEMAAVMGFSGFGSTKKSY
Chain of UniProt Q5VZL5 (Q5VZL5 whole entry, looked up): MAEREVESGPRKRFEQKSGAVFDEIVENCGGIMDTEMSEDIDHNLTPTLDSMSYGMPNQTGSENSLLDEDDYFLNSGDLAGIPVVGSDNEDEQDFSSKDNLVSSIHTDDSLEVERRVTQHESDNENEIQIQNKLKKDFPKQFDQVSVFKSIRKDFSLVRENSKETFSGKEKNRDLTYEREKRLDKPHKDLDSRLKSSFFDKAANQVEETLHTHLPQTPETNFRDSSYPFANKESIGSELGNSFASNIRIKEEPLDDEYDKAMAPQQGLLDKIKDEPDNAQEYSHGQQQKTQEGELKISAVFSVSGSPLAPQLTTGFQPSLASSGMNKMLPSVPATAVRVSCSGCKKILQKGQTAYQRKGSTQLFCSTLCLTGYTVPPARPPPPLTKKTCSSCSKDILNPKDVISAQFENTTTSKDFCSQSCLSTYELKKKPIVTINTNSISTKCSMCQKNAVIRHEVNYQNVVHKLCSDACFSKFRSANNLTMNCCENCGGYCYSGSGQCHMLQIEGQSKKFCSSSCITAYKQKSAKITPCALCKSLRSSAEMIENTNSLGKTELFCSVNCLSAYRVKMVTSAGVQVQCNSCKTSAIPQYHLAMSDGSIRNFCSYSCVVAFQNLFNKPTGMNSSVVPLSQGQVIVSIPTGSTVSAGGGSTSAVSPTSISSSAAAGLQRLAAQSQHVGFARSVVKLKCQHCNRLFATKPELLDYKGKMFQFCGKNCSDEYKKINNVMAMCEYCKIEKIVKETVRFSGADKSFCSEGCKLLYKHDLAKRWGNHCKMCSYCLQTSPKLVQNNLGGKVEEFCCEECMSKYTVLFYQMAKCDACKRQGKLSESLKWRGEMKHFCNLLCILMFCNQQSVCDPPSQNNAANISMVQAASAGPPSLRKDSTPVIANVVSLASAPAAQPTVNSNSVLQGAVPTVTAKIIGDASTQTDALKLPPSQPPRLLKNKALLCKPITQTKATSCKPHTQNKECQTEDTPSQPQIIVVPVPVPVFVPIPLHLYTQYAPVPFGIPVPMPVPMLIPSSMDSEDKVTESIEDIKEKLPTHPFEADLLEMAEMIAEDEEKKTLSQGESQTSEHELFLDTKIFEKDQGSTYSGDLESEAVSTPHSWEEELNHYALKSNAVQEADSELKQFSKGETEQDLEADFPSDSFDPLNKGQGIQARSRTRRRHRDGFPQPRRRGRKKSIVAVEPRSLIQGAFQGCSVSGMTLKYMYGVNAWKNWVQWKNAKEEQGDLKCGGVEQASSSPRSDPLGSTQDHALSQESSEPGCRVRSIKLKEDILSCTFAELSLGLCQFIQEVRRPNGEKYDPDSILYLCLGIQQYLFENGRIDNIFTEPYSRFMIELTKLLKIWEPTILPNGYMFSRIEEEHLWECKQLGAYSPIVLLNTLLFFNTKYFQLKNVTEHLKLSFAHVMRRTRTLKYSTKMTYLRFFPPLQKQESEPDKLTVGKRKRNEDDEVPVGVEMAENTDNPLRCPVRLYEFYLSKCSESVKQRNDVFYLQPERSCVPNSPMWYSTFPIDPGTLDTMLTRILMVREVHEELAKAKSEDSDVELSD
Chain of UniProt Q9NUE0 (Q9NUE0 whole entry, looked up): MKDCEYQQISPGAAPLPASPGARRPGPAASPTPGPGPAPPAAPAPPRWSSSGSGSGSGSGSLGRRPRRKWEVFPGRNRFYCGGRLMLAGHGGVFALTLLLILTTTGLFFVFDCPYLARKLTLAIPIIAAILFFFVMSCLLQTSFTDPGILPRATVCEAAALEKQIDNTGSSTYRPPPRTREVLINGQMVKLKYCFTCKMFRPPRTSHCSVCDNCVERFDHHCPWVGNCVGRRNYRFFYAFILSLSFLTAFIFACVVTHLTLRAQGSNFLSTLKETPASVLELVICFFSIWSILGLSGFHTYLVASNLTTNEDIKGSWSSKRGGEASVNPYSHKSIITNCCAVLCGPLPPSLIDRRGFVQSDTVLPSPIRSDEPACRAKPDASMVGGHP
Chain of UniProt Q9UBK9 (Q9UBK9 whole entry, looked up): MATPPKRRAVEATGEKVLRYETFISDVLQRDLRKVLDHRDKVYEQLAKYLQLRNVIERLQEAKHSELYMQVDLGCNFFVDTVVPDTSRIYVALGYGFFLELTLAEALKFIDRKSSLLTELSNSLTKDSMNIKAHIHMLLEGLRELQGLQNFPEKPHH

Row | Target | log2 fold change (lapatinib) | log2 fold change (pictilisib) | log2 fold change (crizotinib) | log2 fold change [1] | log2 fold change (duvelisib) | log2 fold change (gandotinib) | log2 fold change (tozasertib) | log2 fold change (doramapimod) | log2 fold change (bafetinib) | log2 fold change [2]
1 | USP16 (UniProt Q9Y5T5) | 0.003 (inactive) | -0.049 (inactive) | -0.018 (inactive) | 0.003 (inactive) | 0.049 (inactive) | -0.039 (inactive) | 0.006 (inactive) | -0.017 (inactive) | -0.037 (inactive) | 0.035 (inactive)
2 | VPS28 (UniProt Q9UK41) | 0.038 (inactive) | -0.005 (inactive) | 0.051 (inactive) | -0.132 (inactive) | -0.032 (inactive) | 0.018 (inactive) | -0.03 (inactive) | -0.005 (inactive) | 0.034 (inactive) | 0.034 (inactive)
3 | USP9X (UniProt Q93008) | -0.031 (inactive) | -0.027 (inactive) | -0.058 (inactive) | -0.015 (inactive) | -0.017 (inactive) | -0.127 (inactive) | 0.011 (inactive) | 0.004 (inactive) | -0.034 (inactive) | 0.027 (inactive)
4 | WRN (UniProt Q14191) | -0.008 (inactive) | 0.006 (inactive) | -0.031 (inactive) | -0.042 (inactive) | -0.034 (inactive) | -0.008 (inactive) | 0.037 (inactive) | 0.02 (inactive) | -0.064 (inactive) | 0.073 (inactive)
5 | USP8 (UniProt P40818) | -0.011 (inactive) | -0.048 (inactive) | -0.009 (inactive) | 0.002 (inactive) | -0.023 (inactive) | -0.077 (inactive) | -0.013 (inactive) | 0.001 (inactive) | -0.026 (inactive) | 0.017 (inactive)
6 | ZMYM4 (UniProt Q5VZL5) | -0.022 (inactive) | 0.037 (inactive) | -0.009 (inactive) | -0.07 (inactive) | -0.007 (inactive) | 0.004 (inactive) | 0.028 (inactive) | 0.031 (inactive) | 0.008 (inactive) | 0.042 (inactive)
7 | XPO6 (UniProt Q96QU8) | -0.012 (inactive) | -0.069 (inactive) | -0.086 (inactive) | -0.158 (inactive) | 0.06 (inactive) | 0.005 (inactive) | 0.072 (inactive) | 0.034 (inactive) | -0.105 (inactive) | 0.175 (inactive)
8 | ZMAT2 (UniProt Q96NC0) | 0.006 (inactive) | 0.003 (inactive) | -0.005 (inactive) | 0.02 (inactive) | -0.034 (inactive) | -0.035 (inactive) | -0.028 (inactive) | 0.042 (inactive) | 0.053 (inactive) | -0.043 (inactive)
9 | XPOT (UniProt F5GYW6) | -0.115 (inactive) |  |  |  |  |  |  |  |  | 
10 | VPS33A (UniProt Q96AX1) | 0 (inactive) | -0.005 (inactive) | -0.025 (inactive) | -0.03 (inactive) | 0.039 (inactive) | -0.043 (inactive) | 0.01 (inactive) | 0 (inactive) | 0.014 (inactive) | 0.036 (inactive)
11 | WDR41 (UniProt Q9HAD4) | 0.013 (inactive) | 0.099 (inactive) | 0.022 (inactive) | -0.037 (inactive) | -0.026 (inactive) | 0.149 (inactive) | -0.069 (inactive) | 0.241 (active) | -0.065 (inactive) | 0.126 (inactive)
12 | UTP3 (UniProt Q9NQZ2) | 0.002 (inactive) | -0.031 (inactive) | -0.094 (inactive) | -0.008 (inactive) | 0.031 (inactive) | -0.007 (inactive) | -0.027 (inactive) | 0.066 (inactive) | -0.061 (inactive) | 0.029 (inactive)
13 | ZDHHC18 (UniProt Q9NUE0) | 0.029 (inactive) | 0.078 (inactive) | -0.023 (inactive) | -0.017 (inactive) | 0.013 (inactive) | -0.149 (inactive) | -0.061 (inactive) | 0.054 (inactive) | -0.068 (inactive) | -0.11 (inactive)
14 | WDR24 (UniProt Q96S15) | -0.004 (inactive) | 0.104 (inactive) | -0.006 (inactive) | -0.072 (inactive) | 0.004 (inactive) | 0.072 (inactive) | 0.065 (inactive) | -0.166 (inactive) | -0.134 (inactive) | 0.125 (inactive)
15 | YWHAQ (UniProt P27348) | 0.001 (inactive) | 0.038 (inactive) | 0.07 (inactive) | 0.466 (active) | -0.012 (inactive) | -0.089 (inactive) | -0.024 (inactive) | -0.043 (inactive) | -0.043 (inactive) | -0.095 (inactive)
16 | VRK1 (UniProt Q99986) | -0.005 (inactive) | 0.002 (inactive) | -0.023 (inactive) | 0.172 (inactive) | 0.013 (inactive) | -0.078 (inactive) | -0.052 (inactive) | -0.052 (inactive) | -0.042 (inactive) | -0.014 (inactive)
17 | ZBTB33 (UniProt Q86T24) | 0.047 (inactive) | 0.149 (inactive) | -0.111 (inactive) | -0.165 (inactive) | -0.041 (inactive) | 0.028 (inactive) | 0.048 (inactive) | 0.022 (inactive) | 0.046 (inactive) | 0.048 (inactive)
18 | ZC3H11A (UniProt O75152) | -0.09 (inactive) | -0.046 (inactive) | -0.071 (inactive) | 0.222 (inactive) | 0.013 (inactive) | -0.12 (inactive) | 0.016 (inactive) | 0.013 (inactive) | -0.113 (inactive) | -0.134 (inactive)
19 | VPS4A (UniProt Q9UN37) | 0.003 (inactive) | -0.034 (inactive) | -0.034 (inactive) | -0.042 (inactive) | -0.012 (inactive) | -0.066 (inactive) | 0.007 (inactive) | 0.038 (inactive) | 0.004 (inactive) | 0.056 (inactive)
20 | UXT isoform 2 (UniProt Q9UBK9) | -0.018 (inactive) | -0.073 (inactive) | 0.003 (inactive) | -0.018 (inactive) | -0.006 (inactive) | 0.084 (inactive) | -0.053 (inactive) | 0.012 (inactive) | 0.089 (inactive) | 0.065 (inactive)
21 | VAV3 isoform 4 (UniProt Q9UKW4) | -0.167 (inactive) | -0.057 (inactive) | -0.217 (inactive) | -0.655 (active) | -0.008 (inactive) | 0.135 (inactive) | -0.093 (inactive) | 0.325 (inactive) | 0.023 (inactive) | 0.242 (inactive)
22 | ZC3HC1 (UniProt Q86WB0) | 0.042 (inactive) | 0.001 (inactive) | 0.023 (inactive) | 0.222 (active) | 0.013 (inactive) | -0.082 (inactive) | -0.036 (inactive) | 0.025 (inactive) | -0.019 (inactive) | -0.094 (inactive)
23 | VPS16 (UniProt Q9H269) | -0.014 (inactive) | 0.005 (inactive) | -0.08 (inactive) | -0.019 (inactive) | 0.013 (inactive) | -0.024 (inactive) | 0.004 (inactive) | -0.013 (inactive) | -0.051 (inactive) | 0.03 (inactive)
24 | YTHDF3 (UniProt Q7Z739) | -0.065 (inactive) | 0.05 (inactive) | 0.01 (inactive) | -0.035 (inactive) | 0.017 (inactive) | 0.107 (inactive) | -0.03 (inactive) | 0.078 (inactive) | -0.073 (inactive) | 0.097 (inactive)
25 | ZNF346 (UniProt Q9UL40) | 0.01 (inactive) | -0.008 (inactive) | 0.009 (inactive) | -0.01 (inactive) | -0.009 (inactive) | -0.026 (inactive) | 0.005 (inactive) | 0.02 (inactive) | -0.043 (inactive) | -0.072 (inactive)
26 | UQCRC2 (UniProt P22695) | -0.04 (inactive) | -0.008 (inactive) | 0.019 (inactive) | -0.011 (inactive) | 0.001 (inactive) | -0.004 (inactive) | -0.025 (inactive) | -0.027 (inactive) | -0.05 (inactive) | -0.007 (inactive)
27 | WDR77 (UniProt Q9BQA1) | 0.012 (inactive) | 0.016 (inactive) | -0.027 (inactive) | 0.014 (inactive) | 0.119 (inactive) | -0.037 (inactive) | -0.005 (inactive) | 0.008 (inactive) | -0.024 (inactive) | -0.047 (inactive)
28 | XPOT (UniProt O43592) | -0.033 (inactive) | 0.013 (inactive) | -0.051 (inactive) | -0.044 (inactive) | 0.022 (inactive) | -0.086 (inactive) | -0.007 (inactive) | 0 (inactive) | -0.04 (inactive) | 0.057 (inactive)
